This note sets out measurements from ChEMBL document CHEMBL3988442, “University of Dundee, Small-Polar-MMV Screening Library” (2021).

Parameters in all cases: scale not given: direction of the effect not stated beside the values
Test [1] addresses Protein translocase subunit SecA (Escherichia coli (strain K12)) (UniProt P10408). Kind of test: Assay to Identify E. coli SecA ATPase Inhibitors. The note with it: 30 µM. The test is classed as functional.
Test [2] addresses T1, Ubiquitin-activating enzyme e1, putative (Leishmania donovani (strain BPK282A1)) (UniProt E9BSI1).
T1 sequence (whole entry): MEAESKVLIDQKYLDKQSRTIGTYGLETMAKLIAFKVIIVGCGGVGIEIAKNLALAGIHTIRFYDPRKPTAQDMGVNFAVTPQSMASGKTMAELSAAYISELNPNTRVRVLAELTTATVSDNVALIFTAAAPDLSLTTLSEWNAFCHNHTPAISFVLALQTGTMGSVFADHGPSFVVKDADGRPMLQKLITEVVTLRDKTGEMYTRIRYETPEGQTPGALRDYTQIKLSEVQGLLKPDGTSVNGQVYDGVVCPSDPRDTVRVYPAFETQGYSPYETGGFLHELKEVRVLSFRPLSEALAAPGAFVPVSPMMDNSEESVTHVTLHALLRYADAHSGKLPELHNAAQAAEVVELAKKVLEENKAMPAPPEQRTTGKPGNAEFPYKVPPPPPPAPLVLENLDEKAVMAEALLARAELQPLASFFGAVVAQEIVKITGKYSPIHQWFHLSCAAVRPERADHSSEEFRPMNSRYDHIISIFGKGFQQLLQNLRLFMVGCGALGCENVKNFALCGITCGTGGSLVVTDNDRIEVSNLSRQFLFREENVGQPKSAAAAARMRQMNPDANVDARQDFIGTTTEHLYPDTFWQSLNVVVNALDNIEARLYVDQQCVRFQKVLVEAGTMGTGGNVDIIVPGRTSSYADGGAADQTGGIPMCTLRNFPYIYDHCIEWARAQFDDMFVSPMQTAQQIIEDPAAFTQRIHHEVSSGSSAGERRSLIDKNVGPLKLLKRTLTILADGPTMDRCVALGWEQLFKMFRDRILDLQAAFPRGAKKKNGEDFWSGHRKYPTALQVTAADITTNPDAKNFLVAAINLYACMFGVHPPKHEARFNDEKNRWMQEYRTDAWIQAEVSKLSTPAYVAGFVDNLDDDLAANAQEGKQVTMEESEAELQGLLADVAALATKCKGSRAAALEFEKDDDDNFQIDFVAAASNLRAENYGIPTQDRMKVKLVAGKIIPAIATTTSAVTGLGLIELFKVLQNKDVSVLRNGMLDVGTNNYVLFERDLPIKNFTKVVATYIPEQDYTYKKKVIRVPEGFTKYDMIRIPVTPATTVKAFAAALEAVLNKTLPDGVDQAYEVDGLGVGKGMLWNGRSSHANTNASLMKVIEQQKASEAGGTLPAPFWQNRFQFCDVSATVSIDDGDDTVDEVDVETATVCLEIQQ
Nature of the test: Leishmania donovani Ubiquitin Activating Enzyme (LdE1). The test is classed as functional. The conditions noted are these: 30 µM.

Test [3] concerns the target AMP-activated protein kinase, AMPK (Homo sapiens) (UniProt P54646+O43741+P54619+Q9UGJ0+Q9Y478+Q13131+Q9UGI9). Kind of test: AMP-dependent Kinase enzyme assay. An in vitro enzyme assay that detects ADP turnover that is directly proportional to AMPK activity. This uses naive AMPK that is activated during the assay with MK-8722. The test is classed as functional. The conditions noted are these: 30 µM.

Test [4] concerns the target Sialic acid-binding Ig-like lectin 9 (Homo sapiens) (UniProt Q9Y336). Nature of the test: Hs-Siglec9 ALPHAscreen SOP 20170721. The note with it: 10 µM.
The test system of test [5] is Trypanosoma cruzi. Nature of the test: Trypanosoma cruzi phosphomannomutase and mannose-1-phosphate guanylyltransferase assay. The conditions noted are these: 10 µM. The test is classed as functional.
Test [6] addresses T2, Arginase-2, mitochondrial (Homo sapiens) (UniProt P78540).
T2 sequence (whole entry): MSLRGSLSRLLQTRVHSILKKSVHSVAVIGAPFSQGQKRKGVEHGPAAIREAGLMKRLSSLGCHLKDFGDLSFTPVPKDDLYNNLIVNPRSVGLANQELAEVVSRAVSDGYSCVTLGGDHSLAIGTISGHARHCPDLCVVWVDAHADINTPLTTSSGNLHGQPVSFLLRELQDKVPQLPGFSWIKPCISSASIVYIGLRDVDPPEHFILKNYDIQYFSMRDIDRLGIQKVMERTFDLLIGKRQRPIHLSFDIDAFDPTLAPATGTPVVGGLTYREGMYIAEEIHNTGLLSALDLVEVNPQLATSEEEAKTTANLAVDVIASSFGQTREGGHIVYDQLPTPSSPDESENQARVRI
Kind of test: in vitro enzyme assay to detect the production of urea directly proportional to the activity of Arginase II. Also: in the data most compounds retested in dose-response had high values. The test is classed as functional. The conditions noted are these: 33.3 µM.

Test [7] addresses T3, Proteasome subunit beta (Trypanosoma cruzi) (UniProt O96673).
T3 sequence (whole entry): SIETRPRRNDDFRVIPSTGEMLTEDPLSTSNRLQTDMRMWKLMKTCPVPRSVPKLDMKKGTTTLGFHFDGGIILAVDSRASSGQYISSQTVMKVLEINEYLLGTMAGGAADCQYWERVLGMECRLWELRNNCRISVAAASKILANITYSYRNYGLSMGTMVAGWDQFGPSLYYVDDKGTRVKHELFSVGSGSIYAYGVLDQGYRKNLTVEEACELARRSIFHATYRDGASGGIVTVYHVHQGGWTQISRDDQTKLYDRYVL
Kind of test: Trypanosoma cruzi proteasome chymotrypsin-like activity (TcProtChymo) assay. Also: in the data most compounds retested in dose-response had high values. The conditions noted are these: 9.37 µM. The test is classed as functional.

Test [8] is filed under the species Homo sapiens. Nature of the test: To identify inhibition of the IFN signalling (Jak-Stat) pathway via expression of an eGFP reporter gene under the control of an IFN-stimulated response element (ISRE) containing MxA promoter. The class given is functional. The note with it: 30 µM.
For test [9], the target named is T4, Tyrosyl-tRNA synthetase, putative (Trypanosoma cruzi (strain CL Brener)) (UniProt Q4DSP6).
T4 sequence (whole entry): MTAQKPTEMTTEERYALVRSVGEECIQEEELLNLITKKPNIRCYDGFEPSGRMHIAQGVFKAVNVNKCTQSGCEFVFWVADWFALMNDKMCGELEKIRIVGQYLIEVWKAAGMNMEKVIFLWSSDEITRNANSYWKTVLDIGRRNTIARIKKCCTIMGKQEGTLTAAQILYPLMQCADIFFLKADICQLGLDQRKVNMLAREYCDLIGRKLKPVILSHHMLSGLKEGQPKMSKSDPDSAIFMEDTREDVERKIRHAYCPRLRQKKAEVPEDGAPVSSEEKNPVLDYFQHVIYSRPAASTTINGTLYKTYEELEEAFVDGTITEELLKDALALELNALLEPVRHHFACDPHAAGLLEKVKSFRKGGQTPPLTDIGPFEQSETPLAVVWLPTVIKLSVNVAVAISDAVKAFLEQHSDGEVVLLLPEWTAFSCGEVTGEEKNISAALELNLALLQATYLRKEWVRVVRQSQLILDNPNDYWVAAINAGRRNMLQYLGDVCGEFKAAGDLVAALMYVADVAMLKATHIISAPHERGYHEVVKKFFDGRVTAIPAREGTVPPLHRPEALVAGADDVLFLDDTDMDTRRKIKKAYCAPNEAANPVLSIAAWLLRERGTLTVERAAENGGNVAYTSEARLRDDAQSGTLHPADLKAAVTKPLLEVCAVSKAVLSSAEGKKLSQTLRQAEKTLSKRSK
Kind of test: Trypanosoma cruzi tyrosyl tRNA synthetase (TcYRS) _High Tyrosine SOP. Also: in the data most compounds retested in dose-response had high values. The class given is functional. The note with it: 30 µM.

The target of test [10] is T4, Tyrosyl-tRNA synthetase, putative (Trypanosoma cruzi (strain CL Brener)). Nature of the test: Trypanosoma cruzi tyrosyl tRNA synthetase (TcYRS) SOP. The test is classed as functional. The conditions noted are these: 30 µM.
Test [11] deals with Chromo domain-containing protein 1 (Saccharomyces cerevisiae (strain ATCC 204508 / S288c) (Baker's yeast)) (UniProt P32657). Kind of test: ScCHD-1 Enzyme Inhibition Assay. Also: in the data most compounds retested in dose-response had high values. The class given is functional. The note with it: 30 µM.

Structures are written as SMILES. For some of these results: Measured potencies and affinities stand elsewhere.

Sialic acid-binding Ig-like lectin 9 (Homo sapiens), sequence (Q9Y336 whole entry): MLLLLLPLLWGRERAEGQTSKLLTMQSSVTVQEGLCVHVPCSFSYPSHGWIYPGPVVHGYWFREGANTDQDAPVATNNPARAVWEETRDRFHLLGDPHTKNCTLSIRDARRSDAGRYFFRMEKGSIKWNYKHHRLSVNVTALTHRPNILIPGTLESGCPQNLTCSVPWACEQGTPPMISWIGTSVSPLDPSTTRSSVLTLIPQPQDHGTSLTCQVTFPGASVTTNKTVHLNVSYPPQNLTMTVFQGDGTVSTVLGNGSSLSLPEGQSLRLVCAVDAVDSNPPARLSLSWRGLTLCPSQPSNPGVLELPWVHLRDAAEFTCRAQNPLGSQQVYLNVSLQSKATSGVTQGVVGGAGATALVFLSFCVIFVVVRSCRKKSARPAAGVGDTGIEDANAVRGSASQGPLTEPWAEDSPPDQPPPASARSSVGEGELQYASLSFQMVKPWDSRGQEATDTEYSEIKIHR
Protein translocase subunit SecA (Escherichia coli (strain K12)), sequence (P10408 whole entry): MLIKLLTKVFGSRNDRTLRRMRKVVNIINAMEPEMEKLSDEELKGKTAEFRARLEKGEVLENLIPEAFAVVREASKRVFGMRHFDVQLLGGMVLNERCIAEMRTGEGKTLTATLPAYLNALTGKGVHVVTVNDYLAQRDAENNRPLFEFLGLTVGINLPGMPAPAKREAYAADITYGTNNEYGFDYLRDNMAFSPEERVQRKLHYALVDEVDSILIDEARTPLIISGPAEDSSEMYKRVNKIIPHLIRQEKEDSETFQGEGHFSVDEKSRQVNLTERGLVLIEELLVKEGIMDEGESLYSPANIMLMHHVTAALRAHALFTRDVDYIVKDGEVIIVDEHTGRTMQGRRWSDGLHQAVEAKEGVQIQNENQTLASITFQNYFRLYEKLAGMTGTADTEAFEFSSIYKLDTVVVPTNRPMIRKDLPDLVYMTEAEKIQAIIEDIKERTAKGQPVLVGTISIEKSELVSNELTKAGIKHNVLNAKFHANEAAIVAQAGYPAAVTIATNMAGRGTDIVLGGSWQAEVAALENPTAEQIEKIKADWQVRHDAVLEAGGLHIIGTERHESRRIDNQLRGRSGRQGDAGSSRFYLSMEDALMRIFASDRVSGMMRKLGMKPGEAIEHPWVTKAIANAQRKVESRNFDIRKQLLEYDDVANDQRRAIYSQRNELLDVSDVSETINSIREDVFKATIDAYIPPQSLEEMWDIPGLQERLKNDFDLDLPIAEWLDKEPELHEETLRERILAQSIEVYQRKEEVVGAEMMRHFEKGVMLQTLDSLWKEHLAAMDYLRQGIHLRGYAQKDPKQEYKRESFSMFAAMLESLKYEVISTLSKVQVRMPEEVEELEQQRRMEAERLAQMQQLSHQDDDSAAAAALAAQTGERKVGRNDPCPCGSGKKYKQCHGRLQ
Chromo domain-containing protein 1 (Saccharomyces cerevisiae (strain ATCC 204508 / S288c) (Baker's yeast)), sequence (P32657 whole entry, the tested form may be a part): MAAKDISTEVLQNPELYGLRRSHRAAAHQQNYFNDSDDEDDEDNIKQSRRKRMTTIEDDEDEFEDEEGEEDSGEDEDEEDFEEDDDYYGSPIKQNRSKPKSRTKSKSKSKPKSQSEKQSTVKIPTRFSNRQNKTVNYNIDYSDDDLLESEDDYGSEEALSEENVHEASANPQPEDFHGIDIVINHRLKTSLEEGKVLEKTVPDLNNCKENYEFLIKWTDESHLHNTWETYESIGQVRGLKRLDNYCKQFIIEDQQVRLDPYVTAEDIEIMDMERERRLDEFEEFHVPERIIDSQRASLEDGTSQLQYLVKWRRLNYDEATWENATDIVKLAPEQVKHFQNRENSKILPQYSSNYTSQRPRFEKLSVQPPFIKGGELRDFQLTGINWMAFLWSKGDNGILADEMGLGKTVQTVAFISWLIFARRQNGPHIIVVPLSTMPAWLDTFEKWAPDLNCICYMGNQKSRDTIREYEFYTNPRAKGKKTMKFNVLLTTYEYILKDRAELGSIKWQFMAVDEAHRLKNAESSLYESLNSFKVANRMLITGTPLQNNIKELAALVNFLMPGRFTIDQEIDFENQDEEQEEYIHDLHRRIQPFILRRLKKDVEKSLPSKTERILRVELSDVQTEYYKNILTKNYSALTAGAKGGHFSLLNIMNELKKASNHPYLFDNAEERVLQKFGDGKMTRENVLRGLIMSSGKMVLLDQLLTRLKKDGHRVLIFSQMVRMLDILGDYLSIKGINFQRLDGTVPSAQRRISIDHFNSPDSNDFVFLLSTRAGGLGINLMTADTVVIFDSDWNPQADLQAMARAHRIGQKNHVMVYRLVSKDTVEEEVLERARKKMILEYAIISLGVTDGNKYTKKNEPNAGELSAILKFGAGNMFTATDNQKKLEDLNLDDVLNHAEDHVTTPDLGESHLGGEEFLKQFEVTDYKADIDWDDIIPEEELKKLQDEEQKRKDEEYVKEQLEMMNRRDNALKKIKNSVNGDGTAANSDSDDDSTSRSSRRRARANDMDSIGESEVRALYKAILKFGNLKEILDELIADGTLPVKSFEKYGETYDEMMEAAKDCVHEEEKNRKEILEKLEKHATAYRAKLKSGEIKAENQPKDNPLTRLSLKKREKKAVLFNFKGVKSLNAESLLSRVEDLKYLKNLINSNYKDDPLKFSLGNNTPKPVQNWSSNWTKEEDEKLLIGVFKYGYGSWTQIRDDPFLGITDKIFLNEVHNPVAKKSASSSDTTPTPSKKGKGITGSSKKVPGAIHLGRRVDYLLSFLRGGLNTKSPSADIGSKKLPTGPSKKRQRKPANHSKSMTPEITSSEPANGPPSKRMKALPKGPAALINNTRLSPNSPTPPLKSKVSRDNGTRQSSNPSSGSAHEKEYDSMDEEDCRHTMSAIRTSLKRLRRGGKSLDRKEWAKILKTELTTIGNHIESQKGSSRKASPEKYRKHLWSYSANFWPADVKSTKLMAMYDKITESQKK

For `Cc1nnc2n1CCN(Cc1csc(CC(=O)N(C)C)n1)C2`, the Percent Effect in test [1] is -4.68%; in test [2], 10.8%; in test [3] it was -6.55%; in test [4] it was 9.69%; in test [5], -1.21%; in test [6] it was -2.03%. Moreover, the Percent Effect stood at 3.77% in test [7]; 9.18% in test [8]; 5.94% in test [9]; 13.4% in test [10]; 0.846% in [11].

As to `CCc1nnc2n1CCN(C(=O)c1cnc3ccccc3n1)C2`, the Percent Effect in [1] was -4.63%; in [2], 4.17%; in test [3], -7.62%; in test [4], 28.2%; in [5], 3.79%; in test [6] it was 17.2%. Further, the Percent Effect in [7] was 12.5%; in test [8], -6.01%; in test [9], 5.26%; in [10] it was 12.8%; in test [11] it was -3.35%.

In the case of `CC(C)OCCN1CCC(N2CCN(C)C2=O)CC1`, the Percent Effect in test [1] is -8.32%; in test [2] it was 10.4%; in test [3] it was -1.47%; in test [4], 4.31%; in test [5] it was 8.24%; in [6], -6.05%. The Percent Effect in test [7] is -1.18%; in [8] it was 6.82%; in test [9], 4.85%; in [10], 14.6%; in test [11], -9.74%.

As for `CC(C)COC(C)C(=O)N1CCN(S(C)(=O)=O)CC1` (stereo unspecified), the Percent Effect in test [1] is -3.12%; in [2], 8.22%; in test [3], -1.38%; in test [4], 2.29%; in test [5], 3.53%; in [6] it was 1.36%. Further, the Percent Effect in test [7] is 8.34%; in [8] it was -1.94%; in [9], 4.3%; in [10], 20%; in [11], -4.42%.

In the case of `CCN1CCOC(CNCc2ccccc2OCc2ccccn2)C1` (stereo unspecified), the Percent Effect in test [1] was -2.71%; in test [2], 5.26%; in test [3] it was -13%; in [4], -5.97%; in [5], -4.39%; in test [6] it was 3.24%. The Percent Effect was 9.56% in test [7]; 9.07% in test [8]; 6.4% in test [9]; 13.6% in [10]; -8.14% in [11].

Turning to `Cc1cc(C)n(CC2CN(CCOc3cccc(F)c3)CCO2)n1` (stereo unspecified), the Percent Effect in test [1] was -4.88%; in test [2], 7.89%; in [3], 0.382%; in test [4], 4.47%; in test [5], 1.59%; in test [6], -3.24%. In addition, the Percent Effect in [7] is 1.1%; in [8], 24.5%; in test [9], 4.43%; in test [10], 16.1%; in test [11] it was -3.81%.

With `CC(=O)N1CCC(c2ccnc(Nc3cnccn3)n2)C1` (stereo unspecified), the Percent Effect in [1] was -0.594%; in test [2], 13.3%; in [3], 12.9%; in [4], 1.15%; in test [5] it was -4.72%; in test [6] it was -4.43%. Moreover, the Percent Effect is 5.73% in [7]; 5.13% in [8]; 4.25% in test [9]; 16.7% in test [10]; -5.82% in test [11].

As for `CC(NC(=O)Cn1cccn1)c1ccc2c(c1)OCCCO2` (stereo unspecified), the Percent Effect is -2.38% in test [1]; 28.6% in [2]; 20.8% in [3]; 1.54% in test [4]; 6.55% in test [5]; 3.92% in test [6]. The Percent Effect is 10.1% in [7]; 32.9% in [8]; 8.74% in [9]; 14.6% in test [10]; -16.5% in test [11].

Turning to `Cc1n[nH]c(C)c1C1CCCN1C(=O)CNC(=O)C(C)(C)C` (stereo unspecified), the Percent Effect was -0.905% in test [1]; 8.22% in test [2]; 0.299% in [3]; 14% in test [4]; 2.74% in [5]; 20.9% in [6]. The Percent Effect in test [7] is 11.5%; in test [8], -2.46%; in [9], 0%; in [10], 5%; in test [11], -4.49%.

As for `Cc1ccc(C(O)CNCc2c(C(C)C)nn(C)c2N(C)C)cc1` (stereo unspecified), the Percent Effect is -7.17% in test [1]; 13% in [2]; -5.78% in [3]; 6.38% in test [4]; 7.87% in test [5]; -3.56% in [6]. Also, the Percent Effect was 10.1% in [7]; -0.105% in [8]; 10.7% in [9]; 19.5% in [10]; -7.91% in [11].

As to `CN(Cc1ncc(C(C)(C)C)o1)C1CCCN(c2cccnn2)C1` (stereo unspecified), the Percent Effect was -2.8% in test [1]; 15.2% in test [2]; -7.54% in [3]; -5.13% in test [4]; 3.49% in test [5]; 2.66% in [6]. The Percent Effect in test [7] is 13.2%; in test [8], 2.64%; in test [9], 12.3%; in [10] it was 16.5%; in [11] it was -3.04%.
